Source: PubChem BioAssay
Compounds with a hit are over-represented: about 21% of the library has one in this group of screens.
Pf growth 48h = P. falciparum growth inhibition at 48 hours (one generation); P. falciparum luciferase growth in erythrocytes, 48 h; Potency, µM (highest dose often 28.7 µM), without a hit: top-dose activity change, negative = inhibition, most hits filed as inhibitors; hit rate 5.9% among 310,000; active = well fitted inhibition curve with a large enough effect; inconclusive = small, poorly fitted or top-dose-only effect, or another doubt; inactive = no such curve, though single readings can be large or run the other way; note: potency is the fitted concentration of half-maximal effect; % is set by controls: 0 for no effect and ±100 for the full control effect
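Here the parasites carry a stable luciferase gene and grow inside erythrocytes in Albumax-based RPMI medium with compound for one erythrocytic cycle. Activity is scored as loss of luminescent signal.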
Shiga toxin inh = inhibitors of Shiga toxin in Vero cells. inhibition, % at 38.7 µM. hit rate 9.2% among 290,000. Vero cells, Shiga toxin protein synthesis inhibition reporter; in the data active = inhibition mostly above about 28%, no sharp cut-off; inactive = mostly below about 43%; note: 0% is about no effect
SARS PLpro yeast = inhibitors of SARS-CoV papain-like protease in yeast | S. cerevisiae expressing SARS-CoV PLpro, growth rescue | hit rate 0.19% among 330,000 | Potency, µM (highest dose often 32.9 µM), for inactives: at the highest dose activity, positive = growth rescue, most hits filed as activators; note: potency is the fitted concentration of half-maximal effect; 0% is about no effect; nearly all actives have a fitted effect of over 55% in size
Cycloheximide cs = affects cycloheximide protein synthesis inhibition readout, counter-screen | cell reporter, cycloheximide protein synthesis inhibition counterscreen | max response, % | hit rate 12% among 300,000 | AID 2314; in the data active = max response mostly above about 13%, no sharp cut-off; inactive = mostly below about 14%; note: read at 38.3 µM for the half of the compounds with a filed dose; 0% is about no effect
Pf growth 96h = P. falciparum growth inhibition at 96 hour, primary screen for plastid delayed-death inhibitors; AID 504834; Potency, µM (top dose mostly 28.7 µM), for inactives: at the top dose activity change, negative = inhibition, actives largely listed as inhibitors; hit rate 6.9% among 320,000; P. falciparum luciferase reporter growth, 96 h; active = well fitted inhibition curve with a large enough effect; inconclusive = small, poorly fitted or top-dose-only effect, or another doubt; inactive = no such curve, though single readings can be large or run the other way; note: potency is the fitted concentration of half-maximal effect; % is set by controls: 0 for no effect and ±100 for the full control effect
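Erythrocytes infected with luciferase-expressing P. falciparum were dispensed at 2% hematocrit and 0.05% parasitemia (final), then incubated with compounds 96 hours at 37 C in 5% CO2. Luminescence after detection reagent addition reported growth.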
NS1 function inh = influenza NS1 inhibition | Potency, µM (doses to about 46.1 µM), without a hit: top-dose activity, positive = more growth | hit rate 0.4% among 270,000; note: potency is the fitted concentration of half-maximal effect; actives are rising curves; nearly all actives have a fitted effect of over 50% in size
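S. cerevisiae expressing influenza A NS1, grown in glucose, washed, then diluted 1:100 into pH 6.0 -URA galactose medium with 23 nl compound. Growth recovery read as OD600; NS1-free strain serves as control.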
Starred values were filed as active, the others as inactive; ? = inconclusive; · = no result shown; [ ] = another dose, or the depositor's remark. Unless noted, calls come from the whole dose curve.

SMILES	Pf growth 48h	Shiga toxin inh	SARS PLpro yeast	Cycloheximide cs	Pf growth 96h	NS1 function inh
COc1ccc(NC(=O)c2ccc(NC(=O)COC(=O)CC(NC(=O)c3ccccc3Cl)c3ccccc3)cc2)cc1 (stereo not drawn)	35%	49	20%	22*	43%	8%
O=C(COc1ccc(Cl)cc1)OCC(=O)N1CCCc2ccccc21	6%	10	2%	-3	23%	-39%
CCCCn1c(NCCO)nc2ccccc21	6%	3	6%	-3	12%	?
C[N+](C)(C)CC(=O)N/N=C/c1c2ccccc2cc2ccccc12	9.3µM*	18	?	-8	6.6µM*	-16%
O=C(/C=C/Nc1ccc(OC(F)(F)F)cc1)C(F)(F)F	38%	-12	1%	-3	154%	6%
Cc1cc(C)cc(OCC(=O)O/N=C(\N)c2ccccc2Cl)c1	3%	32	-6%	16	15%	-9%
CCOc1cc(C(=S)N2CCCCC2)ccc1OCC(=O)NCc1ccccc1	·	-7	4%	-2	3.7µM*	5%
CN1CCN(c2ccc(-c3ccnn3C(=O)Nc3cccc(C(F)(F)F)c3)cc2)CC1	-74%	28	-6%	43*	-7%	-35%
CCOCCc1nn2c(=O)cc(CSCC(=O)Nc3ccc(OC)cc3)nc2s1	-3%	-6	-4%	5	1%	9%
C=CCn1c(SCC(=O)Nc2cc(C)on2)nnc1-c1ccccc1F	·	·	2%	·	·	·
CCOC(=O)c1sc(-c2ccccc2)cc1NC(=O)Nc1ccc([N+](=O)[O-])cc1	?	-5	-2%	-2	?	-10%
CSCCC(NC(=O)c1ccc([N+](=O)[O-])cc1Cl)C(=O)OC1CCCCC1=O (stereo not drawn)	21%	-7	-2%	-3	-27%	22%
CC1=C(C)CC(C(=O)NCc2cccc(Cl)c2)C(C(=O)O)C1 (stereo not drawn)	10%	-15	-2%	-3	13µM*	26%
COc1cccc(C(=O)O[C@H]2[C@H](Cc3ccccc3)NS(=O)(=O)[C@H]3C[C@@H]4C=C[C@]23O4)c1	·	·	-37%	·	·	·
CCCCCCc1cc2cc(-c3nnc(-c4ccccc4OC)o3)c(=O)oc2cc1O	3.7µM*	-30	-15%	-6	·	4%
COc1ccc(CC(=O)NNc2ncnc3c2cnn3-c2ccccc2)cc1	16%	17	7%	-3	45%	-5%
Cc1ccc(S(=O)(=O)N2CCN(S(C)(=O)=O)C2C)cc1 (stereo not drawn)	-4%	·	·	·	2%	·
CCC(=O)Nc1ccccc1C(=O)OC(c1ccccc1)c1ccccc1	?	3	5%	1	?	-4%
CCCCNC(=O)CCC(=O)N1CCN(C(c2ccccc2)c2ccccc2)CC1	-25%	-13	-6%	-3	?	-9%
COc1cc(C)ccc1OCc1cc(C(=O)NCCN2CCCC(O)C2)no1 (stereo not drawn)	30%	5	3%	-2	?	3%
C=CCc1cccc2cc(C(=O)NC3CCCCC3)c(=O)oc12	-1%	88*	6%	28	127%	·
O=C(Nc1cccnc1)c1cnn2cccnc12	23%	24	-2%	0	?	-6%
CC(O)C(NS(=O)(=O)c1ccc(Cl)cc1)C(=O)OCC(=O)c1c[nH]c2ccccc12 (stereo not drawn)	-14%	-4	0%	-4	0%	4%
Cc1cc(C)c(C(=O)CSc2nc3ccccc3c(=O)[nH]2)cc1C	?	-2	-9%	-1	?	·
COc1ccccc1OCC(=O)NCc1cccs1	35%	37	10%	18	95%	-11%
SMILES	Pf growth 48h	Shiga toxin inh	SARS PLpro yeast	Cycloheximide cs	Pf growth 96h	NS1 function inh
CCN1CCN(c2cc(C)c3cc(NC(=O)CCC(=O)Nc4ccc(OC)cc4OC)ccc3n2)CC1	13µM*	-11	1%	-4	?	-1%
COc1ccc(OCC(=O)N/N=C/C=C/c2ccccc2)cc1	21%	-6	28%	9	17%	-2%
O=C(/C=C/c1ccncc1)c1cc(Cl)ccc1O	?	20	-4%	10	9.3µM*	2%
CN(C(=O)COC(=O)c1n[nH]c2ccccc12)c1ccccc1	65%	41	0%	27*	136%	-4%
CCN(CC)C(=O)CSC(Nc1ccc(F)cc1)=C(C#N)C#N	3%	23	1%	-4	0%	6%
CC(=O)c1cccc(NC(=O)COC(=O)c2n[nH]c3ccccc23)c1	11%	102*	3%	19*	32%	·
COc1ccc2[nH]c3c(c2c1)CCNC3c1ccc([N+](=O)[O-])o1 (stereo not drawn)	13µM*	9	-2%	9	7%	12%
N=c1ccn(Cc2ccc(Cl)cc2Cl)cc1	·	-6	-5%	-1	1.5µM*	-1%
CCN(CC(=O)N1CCC(C)CC1)S(=O)(=O)c1ccc(C)cc1	1%	2	-1%	0	45%	2%
Cc1nccn1CC(O)Cn1c2ccccc2c2ccccc21 (stereo not drawn)	?	6	-27%	7	-12%	5%
O=C(N/N=C/c1ccc(OC2CSC2)cc1)c1ccccc1	12µM*	127*	-3%	50*	?	-6%
CCOC(=O)c1ccc(NC(=O)N2CCCCC2)cc1	·	78*	-8%	41*	211%	-61%
O=C(Nc1nccs1)c1ccc(Cl)c([N+](=O)[O-])c1	9%	43	-14%	43*	-4%	-25%
COc1ccc(CNC(=O)C2CCCN(C(=O)Nc3ccccc3OC)C2)cc1 (stereo not drawn)	12%	-18	1%	-2	-8%	-7%
c1ccc2c(c1)OCC(CNCC1COc3ccccc3O1)O2 (stereo not drawn)	5%	-2	-13%	-4	0.21µM*	-32%
CCOC(=O)C1=NOC(COc2ccccc2C=O)C1 (stereo not drawn)	?	-3	-2%	7	?	·
O=C(Oc1cccc2cccnc12)c1cccc([N+](=O)[O-])c1	38%	-18	-1%	-5	11%	-44%
CCOc1cccc(-c2cc(-c3n[nH]c(=S)n3CC)c3ccccc3n2)c1	13µM*	13	-24%	0	12µM*	10%
CNC(=S)/N=C/NOCc1ccc(Cl)cc1Cl	?	9	-16%	1	15µM*	·
CNn1cnc2ccsc2c1=O	-11%	6	-1%	-2	-25%	11%
Cc1ccc2nc(COC(=O)c3ccc(Cl)nc3)cc(=O)n2c1	·	·	-1%	·	·	·
CC(c1ccccc1)C(CC(=O)O)C(=O)NC1CCCCC1 (stereo not drawn)	·	-17	1%	-2	1%	?
CCn1c(Cc2cccn2C)nnc1SCC(=O)c1ccc(C)cc1	13µM*	129*	-7%	35*	15µM*	-4%
